The results in this text go back to article PMC7862700, “An all-to-all approach to the identification of sequence-specific readers for epigenetic DNA modifications on cytosine”.

Experiment in all cases: DAPPL (digital affinity profiling via proximity ligation, sequencing); 10 mM Tris-HCl pH 7.5, 50 mM NaCl, 1 mM DTT, 4% glycerol, room temperature, 30 min; GST-TFs on glutathione beads, 16-mer random dsDNA library, 0.1% formaldehyde crosslink after washing; high values mean tight binding
For assay [1], the target named is T1, FEV (Homo sapiens, UniProt Q99581 1-238).
T1 sequence: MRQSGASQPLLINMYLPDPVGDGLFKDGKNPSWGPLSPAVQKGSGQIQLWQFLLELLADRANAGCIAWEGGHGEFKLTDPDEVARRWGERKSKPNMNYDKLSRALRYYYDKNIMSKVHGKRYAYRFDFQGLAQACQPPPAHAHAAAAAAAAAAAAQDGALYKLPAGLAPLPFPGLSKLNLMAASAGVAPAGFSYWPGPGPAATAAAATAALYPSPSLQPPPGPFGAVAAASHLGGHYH
To be noted: protein: recombinant; tags: N-terminal GST; dsDNA, one strand shown. Put shortly:
(§1)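 A tag-only sample was pooled with DNA-barcoded human transcription factors that had been expressed in yeast as GST fusions and captured on glutathione beads. The pools were incubated for 30 min at room temperature with 200 nmole of a random double-stranded 16-mer DNA library in Tris/NaCl/DTT/glycerol buffer, then washed, crosslinked with 0.1% formaldehyde, proximity-ligated (BsaI/T4 ligase, 1 h, 37 °C), PCR-amplified and sequenced on an Illumina NextSeq500. Binding signal is each hexamer's read frequency for a factor divided by its frequency for the tag-only sample.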

Assay [2] addresses ETV5 (Homo sapiens, UniProt P41161 1-510). To be noted: protein: recombinant; tags: N-terminal GST; dsDNA, one strand shown. Put shortly:
as §1

The target in assay [3] is HSF1 (Homo sapiens, UniProt Q00613 1-529). Particulars: protein: recombinant; tags: N-terminal GST; chain copies: 3; dsDNA, one strand shown. In a few lines:
as §1

For assay [4], the target named is T2, SPIC (Homo sapiens, UniProt Q8N5J4 1-248).
T2 sequence: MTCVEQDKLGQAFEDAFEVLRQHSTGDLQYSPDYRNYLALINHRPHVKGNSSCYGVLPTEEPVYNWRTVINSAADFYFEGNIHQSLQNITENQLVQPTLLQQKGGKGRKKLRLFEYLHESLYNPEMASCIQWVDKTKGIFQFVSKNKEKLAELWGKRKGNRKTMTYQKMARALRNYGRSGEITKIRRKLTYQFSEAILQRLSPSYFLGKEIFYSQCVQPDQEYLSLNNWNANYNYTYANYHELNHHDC
To be noted: protein: recombinant; tags: N-terminal GST; dsDNA, one strand shown. Put shortly: as §1

The target of assay [5] is ELF4 (Homo sapiens, UniProt Q99607 1-663). Particulars: protein: recombinant; tags: N-terminal GST; dsDNA, one strand shown. Put shortly:
as §1

Assay [6] deals with T3, ELK4 (Homo sapiens, UniProt P28324-2 1-405).
T3 sequence: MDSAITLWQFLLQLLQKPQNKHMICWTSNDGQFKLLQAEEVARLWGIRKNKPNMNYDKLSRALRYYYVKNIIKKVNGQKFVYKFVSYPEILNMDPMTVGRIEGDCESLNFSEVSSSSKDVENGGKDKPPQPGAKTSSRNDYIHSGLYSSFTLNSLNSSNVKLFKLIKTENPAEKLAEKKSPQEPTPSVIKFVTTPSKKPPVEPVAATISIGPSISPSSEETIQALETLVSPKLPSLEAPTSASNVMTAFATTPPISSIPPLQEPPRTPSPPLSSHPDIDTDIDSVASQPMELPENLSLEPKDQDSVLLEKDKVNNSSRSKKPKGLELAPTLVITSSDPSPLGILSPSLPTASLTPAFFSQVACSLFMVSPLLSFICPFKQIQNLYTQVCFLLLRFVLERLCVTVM
Particulars: protein: recombinant; tags: N-terminal GST; dsDNA, one strand shown. In a few lines:
as §1

For assay [7], the target named is T4, ETV2 (Homo sapiens, UniProt O00321 1-342).
T4 sequence: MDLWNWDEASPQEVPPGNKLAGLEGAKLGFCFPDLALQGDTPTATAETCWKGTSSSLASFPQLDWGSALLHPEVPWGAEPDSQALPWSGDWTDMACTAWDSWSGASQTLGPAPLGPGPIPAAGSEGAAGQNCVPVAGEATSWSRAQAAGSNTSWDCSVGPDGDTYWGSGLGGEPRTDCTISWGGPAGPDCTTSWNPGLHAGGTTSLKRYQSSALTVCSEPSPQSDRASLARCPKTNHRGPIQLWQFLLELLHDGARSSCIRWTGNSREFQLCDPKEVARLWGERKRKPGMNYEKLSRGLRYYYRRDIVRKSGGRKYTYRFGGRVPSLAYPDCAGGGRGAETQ
To be noted: protein: recombinant; tags: N-terminal GST; dsDNA, one strand shown. Put shortly:
as §1

The target in assay [8] is T5, ELF3 (Homo sapiens, UniProt P78545 1-371).
T5 sequence: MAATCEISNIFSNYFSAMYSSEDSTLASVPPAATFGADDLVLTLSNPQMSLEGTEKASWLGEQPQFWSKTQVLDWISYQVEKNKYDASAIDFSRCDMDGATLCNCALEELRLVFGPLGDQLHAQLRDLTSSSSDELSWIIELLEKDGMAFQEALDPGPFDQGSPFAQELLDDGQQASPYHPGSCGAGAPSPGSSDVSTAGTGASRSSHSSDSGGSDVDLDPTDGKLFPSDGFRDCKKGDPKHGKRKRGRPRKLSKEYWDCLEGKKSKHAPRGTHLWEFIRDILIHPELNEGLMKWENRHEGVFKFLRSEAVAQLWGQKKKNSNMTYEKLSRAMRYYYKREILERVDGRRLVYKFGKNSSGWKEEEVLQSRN
Particulars: protein: recombinant; tags: N-terminal GST; dsDNA, one strand shown. In a few lines:
as §1

In assay [9] the target is CRX (Homo sapiens, UniProt O43186 1-299). To be noted: protein: recombinant; tags: N-terminal GST; dsDNA, one strand shown. In a few lines:
as §1

Assay [10] concerns the target ETV1 (Homo sapiens, UniProt P50549 1-477). Particulars: protein: recombinant; tags: N-terminal GST; dsDNA, one strand shown. Put shortly:
as §1

Chain of CRX (O43186 whole entry): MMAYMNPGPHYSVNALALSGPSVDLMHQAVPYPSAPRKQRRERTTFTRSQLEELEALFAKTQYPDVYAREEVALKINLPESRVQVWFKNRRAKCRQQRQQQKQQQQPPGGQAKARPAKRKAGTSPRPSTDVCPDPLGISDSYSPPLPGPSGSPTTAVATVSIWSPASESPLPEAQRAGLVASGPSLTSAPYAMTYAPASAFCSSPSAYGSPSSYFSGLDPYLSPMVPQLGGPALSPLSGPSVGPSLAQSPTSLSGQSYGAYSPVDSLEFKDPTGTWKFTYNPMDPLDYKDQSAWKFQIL
Chain of ETV5 (P41161 whole entry): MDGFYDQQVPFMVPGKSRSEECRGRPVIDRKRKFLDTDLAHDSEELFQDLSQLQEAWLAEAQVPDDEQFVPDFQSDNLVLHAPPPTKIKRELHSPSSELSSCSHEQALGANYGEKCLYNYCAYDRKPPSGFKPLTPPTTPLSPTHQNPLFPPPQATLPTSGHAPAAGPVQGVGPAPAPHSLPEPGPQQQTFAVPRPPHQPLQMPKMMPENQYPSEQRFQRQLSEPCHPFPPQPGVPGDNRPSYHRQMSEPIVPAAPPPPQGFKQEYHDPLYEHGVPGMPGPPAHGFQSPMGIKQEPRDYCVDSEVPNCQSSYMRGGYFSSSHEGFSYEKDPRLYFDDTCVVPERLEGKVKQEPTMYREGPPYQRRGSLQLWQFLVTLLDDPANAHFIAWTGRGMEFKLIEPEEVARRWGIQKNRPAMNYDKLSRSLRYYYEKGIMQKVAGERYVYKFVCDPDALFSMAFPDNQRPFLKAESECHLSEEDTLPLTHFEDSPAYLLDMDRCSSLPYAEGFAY
Chain of ETV1 (P50549 whole entry): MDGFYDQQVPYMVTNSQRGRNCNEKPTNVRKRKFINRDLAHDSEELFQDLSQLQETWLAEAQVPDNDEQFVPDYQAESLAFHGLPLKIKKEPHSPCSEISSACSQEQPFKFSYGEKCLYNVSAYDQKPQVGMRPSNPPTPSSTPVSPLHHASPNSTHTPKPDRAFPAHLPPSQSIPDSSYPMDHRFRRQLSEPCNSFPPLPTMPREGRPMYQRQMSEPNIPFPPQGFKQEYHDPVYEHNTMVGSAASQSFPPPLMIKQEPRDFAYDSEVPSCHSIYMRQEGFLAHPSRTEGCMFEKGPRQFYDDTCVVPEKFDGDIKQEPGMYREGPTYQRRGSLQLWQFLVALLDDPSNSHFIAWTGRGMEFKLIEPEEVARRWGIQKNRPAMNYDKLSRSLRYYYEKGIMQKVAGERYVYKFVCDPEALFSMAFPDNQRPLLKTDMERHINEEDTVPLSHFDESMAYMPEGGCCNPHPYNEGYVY
Chain of ELF4 (Q99607 whole entry): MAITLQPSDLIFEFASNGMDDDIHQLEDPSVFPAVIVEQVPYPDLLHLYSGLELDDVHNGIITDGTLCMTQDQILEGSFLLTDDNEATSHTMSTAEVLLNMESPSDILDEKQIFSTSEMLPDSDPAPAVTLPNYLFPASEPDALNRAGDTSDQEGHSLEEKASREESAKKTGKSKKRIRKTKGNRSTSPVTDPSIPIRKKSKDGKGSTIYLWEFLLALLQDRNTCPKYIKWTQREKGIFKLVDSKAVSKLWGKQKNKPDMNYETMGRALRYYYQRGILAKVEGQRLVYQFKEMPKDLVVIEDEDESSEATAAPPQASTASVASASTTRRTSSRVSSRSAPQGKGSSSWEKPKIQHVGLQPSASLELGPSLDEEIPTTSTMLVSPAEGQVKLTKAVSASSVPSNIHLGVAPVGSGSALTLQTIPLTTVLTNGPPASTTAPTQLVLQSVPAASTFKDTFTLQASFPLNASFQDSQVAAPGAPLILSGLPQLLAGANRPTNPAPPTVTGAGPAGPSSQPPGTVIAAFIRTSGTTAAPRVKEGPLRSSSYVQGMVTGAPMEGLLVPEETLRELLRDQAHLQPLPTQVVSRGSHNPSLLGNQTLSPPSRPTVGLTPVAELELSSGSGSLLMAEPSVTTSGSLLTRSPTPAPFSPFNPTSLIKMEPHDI
Chain of HSF1 (Q00613 whole entry): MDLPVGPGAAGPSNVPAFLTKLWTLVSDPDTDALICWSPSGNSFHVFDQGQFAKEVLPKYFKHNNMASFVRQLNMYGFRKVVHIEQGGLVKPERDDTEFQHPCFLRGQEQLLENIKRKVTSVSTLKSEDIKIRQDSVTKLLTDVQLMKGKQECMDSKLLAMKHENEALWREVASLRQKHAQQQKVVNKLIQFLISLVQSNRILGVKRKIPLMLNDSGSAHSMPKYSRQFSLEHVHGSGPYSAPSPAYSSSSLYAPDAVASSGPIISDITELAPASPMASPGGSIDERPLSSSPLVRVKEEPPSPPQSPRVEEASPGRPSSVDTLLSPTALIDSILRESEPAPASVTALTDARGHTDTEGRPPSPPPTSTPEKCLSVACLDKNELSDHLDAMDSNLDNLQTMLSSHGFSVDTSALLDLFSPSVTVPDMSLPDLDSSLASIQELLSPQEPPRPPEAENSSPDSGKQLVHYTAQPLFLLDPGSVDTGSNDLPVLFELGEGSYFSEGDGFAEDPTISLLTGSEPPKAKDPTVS

Turning to CACTTT, the binding signal in assay [1] is 1.18 fold enrichment (6-mer frequency, TF over GST control); in [2], 1.38 fold enrichment (6-mer frequency, TF over GST control); in assay [3], 1.17 fold enrichment (6-mer frequency, TF over GST control); in assay [4] it was 1.29 fold enrichment (6-mer frequency, TF over GST control); in assay [5] it was 1.3 fold enrichment (6-mer frequency, TF over GST control); in [6] it was 1.34 fold enrichment (6-mer frequency, TF over GST control). The binding signal was 1.35 fold enrichment (6-mer frequency, TF over GST control) in [7]; 1.28 fold enrichment (6-mer frequency, TF over GST control) in assay [8]; 1.14 fold enrichment (6-mer frequency, TF over GST control) in assay [9]; 1.3 fold enrichment (6-mer frequency, TF over GST control) in assay [10].
Take GCCTCT: the binding signal in [1] was 1.39 fold enrichment (6-mer frequency, TF over GST control); in assay [2] it was 1.39 fold enrichment (6-mer frequency, TF over GST control); in [3], 1.25 fold enrichment (6-mer frequency, TF over GST control); in [4] it was 1.21 fold enrichment (6-mer frequency, TF over GST control); in assay [5], 1.42 fold enrichment (6-mer frequency, TF over GST control); in [6], 1.28 fold enrichment (6-mer frequency, TF over GST control). The binding signal in assay [7] is 1.45 fold enrichment (6-mer frequency, TF over GST control); in [8], 1.28 fold enrichment (6-mer frequency, TF over GST control); in assay [9], 1.28 fold enrichment (6-mer frequency, TF over GST control); in [10], 1.32 fold enrichment (6-mer frequency, TF over GST control).
Consider CATTTG, for which the binding signal is 1.21 fold enrichment (6-mer frequency, TF over GST control) in assay [1]; 1.24 fold enrichment (6-mer frequency, TF over GST control) in assay [2]; 1.13 fold enrichment (6-mer frequency, TF over GST control) in assay [3]; 1.15 fold enrichment (6-mer frequency, TF over GST control) in assay [4]; 1.26 fold enrichment (6-mer frequency, TF over GST control) in assay [5]; 1.26 fold enrichment (6-mer frequency, TF over GST control) in assay [6]. The binding signal was 1.29 fold enrichment (6-mer frequency, TF over GST control) in assay [7]; 1.49 fold enrichment (6-mer frequency, TF over GST control) in assay [8]; 1.07 fold enrichment (6-mer frequency, TF over GST control) in assay [9]; 1.32 fold enrichment (6-mer frequency, TF over GST control) in [10].
CCGTTC: the binding signal in assay [1] was 1.48 fold enrichment (6-mer frequency, TF over GST control); in [2], 1.43 fold enrichment (6-mer frequency, TF over GST control); in [3], 1.18 fold enrichment (6-mer frequency, TF over GST control); in assay [4], 1.32 fold enrichment (6-mer frequency, TF over GST control); in [5] it was 1.37 fold enrichment (6-mer frequency, TF over GST control); in [6], 1.23 fold enrichment (6-mer frequency, TF over GST control). Besides, the binding signal in [7] is 1.4 fold enrichment (6-mer frequency, TF over GST control); in [8] it was 1.36 fold enrichment (6-mer frequency, TF over GST control); in assay [9] it was 1.11 fold enrichment (6-mer frequency, TF over GST control); in assay [10], 1.27 fold enrichment (6-mer frequency, TF over GST control).
TAATTA: the binding signal in [1] was 1.22 fold enrichment (6-mer frequency, TF over GST control); in [2] it was 1.31 fold enrichment (6-mer frequency, TF over GST control); in assay [3] it was 1.81 fold enrichment (6-mer frequency, TF over GST control); in assay [4], 1.4 fold enrichment (6-mer frequency, TF over GST control); in assay [5], 1.23 fold enrichment (6-mer frequency, TF over GST control); in [6] it was 1.17 fold enrichment (6-mer frequency, TF over GST control). The binding signal is 1.35 fold enrichment (6-mer frequency, TF over GST control) in assay [7]; 1.3 fold enrichment (6-mer frequency, TF over GST control) in assay [8]; 2.74 fold enrichment (6-mer frequency, TF over GST control) in [9]; 1.33 fold enrichment (6-mer frequency, TF over GST control) in [10].
With TTTTCT, the binding signal was 1.26 fold enrichment (6-mer frequency, TF over GST control) in assay [1]; 1.28 fold enrichment (6-mer frequency, TF over GST control) in [2]; 2.46 fold enrichment (6-mer frequency, TF over GST control) in [3]; 1.15 fold enrichment (6-mer frequency, TF over GST control) in assay [4]; 1.46 fold enrichment (6-mer frequency, TF over GST control) in assay [5]; 1.32 fold enrichment (6-mer frequency, TF over GST control) in [6]. Further, the binding signal in assay [7] is 1.48 fold enrichment (6-mer frequency, TF over GST control); in [8], 1.35 fold enrichment (6-mer frequency, TF over GST control); in assay [9], 1.61 fold enrichment (6-mer frequency, TF over GST control); in assay [10], 1.21 fold enrichment (6-mer frequency, TF over GST control).
Turning to CAATCT, the binding signal in assay [1] is 1.2 fold enrichment (6-mer frequency, TF over GST control); in [2], 1.21 fold enrichment (6-mer frequency, TF over GST control); in assay [3], 1.48 fold enrichment (6-mer frequency, TF over GST control); in [4], 1.19 fold enrichment (6-mer frequency, TF over GST control); in [5] it was 1.2 fold enrichment (6-mer frequency, TF over GST control); in assay [6] it was 1.2 fold enrichment (6-mer frequency, TF over GST control). In addition, the binding signal in assay [7] was 1.3 fold enrichment (6-mer frequency, TF over GST control); in assay [8], 1.19 fold enrichment (6-mer frequency, TF over GST control); in [9], 1.42 fold enrichment (6-mer frequency, TF over GST control); in assay [10] it was 1.26 fold enrichment (6-mer frequency, TF over GST control).
